The results in this text go back to PubChem BioAssay.

The source made the active and inactive calls. Unless noted, the rule behind the calls is not given here.

Assay [1] concerns Wnt5a (protein binding on small-molecule microarray). In words: Wnt5a binders on small-molecule microarray, primary screen, biophysical, 635/667 nm fluorescence (AID 1142).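 Note: fluorescence read at 667 nm with signal to noise per printed feature.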 Conditions: 635 nm fluorescence, higher = more signal.
Assay [2] in a line: cell viability in Huh7 cells, primary screen, cytotoxicity control for HCV replication inhibitor project, CellTiter-Glo luminescence, basal, 48 h (AID 1143).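 Note: Huh7 hepatoma cells carrying a hepatitis C replication reporter with no stimulus; test concentration not given here.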 The conditions noted are these: Huh7 HCV replicon, higher = more signal, called active from +8 up or from −8 down. A general note: ATP-based viability assays read luminescence as a measure of living cells.
Assay [3] can be described thus: P. aeruginosa biofilm formation inhibitors, primary screen, PAO1 strain, BacTiter-Glo luminescence, LB-PBS (AID 1144). The conditions noted are these: 12 h, higher = more signal.
Assay [4] in a line: CREB reporter modulators without forskolin, primary screen, cell-based, PC12, CRE-LacZ reporter, unstimulated (AID 1145). Conditions: no forskolin, luminescence, 4.5 h, higher = more signal, called active from +8 up or from −8 down.
Assay [5] in a line: CREB reporter modulators under forskolin, primary screen, cell-based, PC12, CRE-LacZ reporter, forskolin-stimulated (AID 1146).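 Note: PC12 cells with 6xCRE LacZ reporter stimulated by forskolin 10 µM; beta-galactosidase reporter signal reflecting CREB driven transcription.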 Conditions: luminescence, 4.5 h, higher = more signal, called active from +8 up or from −8 down.
For assay [6], the target named is Streptavidin (Streptomyces avidinii) (UniProt P22629). As to the kind of experiment: streptavidin binders on small-molecule microarray, primary screen, artefact control for SMM compound annotation, biophysical, 635/667 nm fluorescence (AID 1147).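 Note: signal reflects streptavidin binding to arrayed compounds as a control protein.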 Conditions: streptavidin binding, higher = more signal.
Assay [7] in a line: small-molecule binders of probe aInhba, primary screen, biochemical, small-molecule microarray, 635/667 nm fluorescence (AID 1148).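 Note: score merges 667nm spot fluorescence with signal-to-noise for antibody binding to printed compounds.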 The conditions noted are these: higher = more signal.
The target in assay [8] is Torsin-1A (Homo sapiens) (UniProt O14656). As to the kind of experiment: torsin A binders from cell lysate, primary screen, small-molecule microarray, wild-type, 635/667 nm (AID 1149). Conditions: COS7 hTOR1A-WT lysate, 635 nm fluorescence, higher = more signal.
Assay [9] shares this target. As to the kind of experiment: small-molecule binders of mutant TOR1A in lysate, primary screen, cell lysate, small-molecule microarray, COS7 lysate, 635/667 nm fluorescence (AID 1150).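 Note: score pools 667 nm emission and signal to noise measuring lysate protein binding.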 The conditions noted are these: COS7 hTOR1A mutant lysate, 635 nm fluorescence, higher = more signal.
The test system of assay [10] is Sonic hedgehog protein (Shh). In words: small-molecule binders of Shh protein, primary screen, biochemical, small-molecule microarray, 635/667 nm fluorescence (AID 1151).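 Note: Shh protein binding to compounds spotted on small-molecule microarray slides; score combines spot fluorescence intensity with signal-to-noise across triplicate slides.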 Conditions: small-molecule microarray binding, 635 nm fluorescence; higher = more signal.
Assay [11] can be described thus: E. coli DRC41 culture turbidity changes, primary screen, E. coli filamentation inducer project, strain DRC41, OD650, 48 h (AID 1152).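 Note: E. coli MC1000 strain DRC41 lacking acrAB efflux pump and sulA.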 The conditions noted are these: E. coli DRC41 (acrAB sulA), higher = more signal, called active from +8 up or from −8 down.
Assay [12] is described as follows: small-molecule binders of probe aLefty1, primary screen, biochemical, small-molecule microarray, 635/667 nm fluorescence (AID 1153).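 Note: score merges spot fluorescence with signal-to-noise ratio from the scanned slide images.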 The conditions noted are these: higher = more signal.
Assay [13] can be described thus: PSAC antagonists in infected red cells, primary screen, cell-based, P. falciparum Indochina, OD700, 1 h (AID 1154). Conditions: P. falciparum Indochina infected RBC osmotic lysis, higher = more signal, called active from +8 up or from −8 down.
A short description of assay [14]: PSAC antagonists in infected red cells, primary screen, cell-based, P. falciparum Indochina, OD700, 2 h (AID 1155).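 Note: lysis reports solute entry through the parasite surface anion channel PSAC; channel blockers reduce lysis of infected cells.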 The conditions noted are these: P. falciparum Indochina infected erythrocytes, osmotic lysis OD700; higher = more signal, called active from +8 up or from −8 down.
Assay [15] is described as follows: osmotic lysis modulators in infected erythrocytes, primary screen, PSAC antagonist project, cell-based, P. falciparum Indochina, OD700, 3 h (AID 1156). The conditions noted are these: higher = more signal, called active from +8 up or from −8 down.
Assay [16] is described as follows: PSAC antagonists in infected red cells, primary screen, cell-based, P. falciparum Indochina, OD700, 18 h (AID 1157). Conditions: P. falciparum Indochina infected erythrocytes, osmotic lysis OD700, 18 h; higher = more signal, called active from +8 up or from −8 down.
Assay [17] in a line: modulators of S6 phosphorylation in cells, primary screen, cell-based, A549, cytoblot, luminescence, serum-stimulated (AID 1158).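 Note: serum-stimulated A549 lung adenocarcinoma cells; signal is phosphorylated S6 detected by cytoblot immunostaining with HRP secondary.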 Conditions: A549 phospho-S6 cytoblot, 5 h, higher = more signal.
Assay [18] deals with NADPH oxidase 2 (Homo sapiens) (UniProt P04839). In words: NOX2-dependent H2O2 signal modulators, primary screen, NOX inhibitor project, cell-based, HEK293-NOX2, PMA-stimulated, Amplex Red fluorescence (AID 1159). Note: test concentration not given here. Conditions: 45 min, higher = more signal, called active from +8 up or from −8 down.
In assay [19] the target is NADPH oxidase 4 (Homo sapiens) (UniProt Q9NPH5). As to the kind of experiment: NOX4-dependent H2O2 signal modulators, primary screen, NOX inhibitor project, cell-based, HEK293-NOX4, tetracycline-induced, Amplex Red fluorescence (AID 1160). Conditions: 45 min, higher = more signal, called active from +8 up or from −8 down.
Assay [20] concerns the target NADPH oxidase 5 (Homo sapiens) (UniProt Q96PH1). In words: NOX5-dependent H2O2 signal modulators, primary screen, NOX inhibitor project, cell-based, HEK293-NOX5, Amplex Red fluorescence (AID 1161). Conditions: HEK293-NOX5, ionomycin, 45 min, higher = more signal.

Sequence of NADPH oxidase 4 (Homo sapiens) (Q9NPH5 whole entry, looked up): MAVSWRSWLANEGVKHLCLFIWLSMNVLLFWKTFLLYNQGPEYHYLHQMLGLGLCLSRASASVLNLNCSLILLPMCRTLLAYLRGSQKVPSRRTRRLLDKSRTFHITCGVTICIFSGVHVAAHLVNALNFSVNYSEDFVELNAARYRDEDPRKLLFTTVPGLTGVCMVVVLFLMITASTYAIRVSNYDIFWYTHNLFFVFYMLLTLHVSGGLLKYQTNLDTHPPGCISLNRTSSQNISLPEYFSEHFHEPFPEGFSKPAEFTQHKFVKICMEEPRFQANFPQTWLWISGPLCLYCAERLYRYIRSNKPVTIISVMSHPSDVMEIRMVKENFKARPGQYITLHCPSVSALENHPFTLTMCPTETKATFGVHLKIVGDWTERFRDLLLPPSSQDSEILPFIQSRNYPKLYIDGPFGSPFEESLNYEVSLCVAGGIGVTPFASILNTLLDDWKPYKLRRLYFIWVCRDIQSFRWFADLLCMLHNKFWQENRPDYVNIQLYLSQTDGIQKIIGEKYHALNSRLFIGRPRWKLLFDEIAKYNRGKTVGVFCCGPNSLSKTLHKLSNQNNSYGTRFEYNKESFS
Sequence of NADPH oxidase 2 (Homo sapiens) (P04839 whole entry, looked up): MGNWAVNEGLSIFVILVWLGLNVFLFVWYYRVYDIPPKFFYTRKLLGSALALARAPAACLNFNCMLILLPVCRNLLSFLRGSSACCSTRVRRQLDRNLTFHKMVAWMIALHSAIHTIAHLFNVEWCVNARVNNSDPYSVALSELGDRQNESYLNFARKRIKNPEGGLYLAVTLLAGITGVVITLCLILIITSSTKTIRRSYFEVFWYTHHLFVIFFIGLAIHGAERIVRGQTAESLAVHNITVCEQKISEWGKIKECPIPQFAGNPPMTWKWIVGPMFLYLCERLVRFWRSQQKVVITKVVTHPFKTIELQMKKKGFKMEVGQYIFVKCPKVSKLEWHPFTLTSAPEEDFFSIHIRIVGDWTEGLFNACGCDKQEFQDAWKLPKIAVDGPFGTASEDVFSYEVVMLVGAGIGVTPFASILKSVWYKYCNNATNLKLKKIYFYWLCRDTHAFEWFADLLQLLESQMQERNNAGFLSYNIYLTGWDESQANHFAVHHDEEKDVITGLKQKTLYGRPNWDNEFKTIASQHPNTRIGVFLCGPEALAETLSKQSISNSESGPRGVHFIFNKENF
Sequence of Streptavidin (Streptomyces avidinii) (P22629 whole entry, looked up): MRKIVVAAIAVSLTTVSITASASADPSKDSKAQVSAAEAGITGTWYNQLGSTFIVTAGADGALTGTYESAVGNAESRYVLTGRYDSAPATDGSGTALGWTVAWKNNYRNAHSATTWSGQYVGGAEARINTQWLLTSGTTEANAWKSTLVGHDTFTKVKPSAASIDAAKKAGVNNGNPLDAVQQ
Sequence of Torsin-1A (Homo sapiens) (O14656 whole entry, looked up): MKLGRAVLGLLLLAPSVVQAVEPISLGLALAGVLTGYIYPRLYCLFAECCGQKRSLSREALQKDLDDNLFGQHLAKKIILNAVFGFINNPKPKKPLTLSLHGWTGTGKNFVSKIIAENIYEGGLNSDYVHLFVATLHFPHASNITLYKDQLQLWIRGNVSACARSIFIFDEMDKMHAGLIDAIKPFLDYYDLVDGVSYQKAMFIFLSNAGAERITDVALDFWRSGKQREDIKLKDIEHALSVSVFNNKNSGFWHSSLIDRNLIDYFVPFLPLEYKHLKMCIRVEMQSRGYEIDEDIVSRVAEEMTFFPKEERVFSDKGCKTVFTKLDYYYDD
Sequence of NADPH oxidase 5 (Homo sapiens) (Q96PH1 whole entry, looked up): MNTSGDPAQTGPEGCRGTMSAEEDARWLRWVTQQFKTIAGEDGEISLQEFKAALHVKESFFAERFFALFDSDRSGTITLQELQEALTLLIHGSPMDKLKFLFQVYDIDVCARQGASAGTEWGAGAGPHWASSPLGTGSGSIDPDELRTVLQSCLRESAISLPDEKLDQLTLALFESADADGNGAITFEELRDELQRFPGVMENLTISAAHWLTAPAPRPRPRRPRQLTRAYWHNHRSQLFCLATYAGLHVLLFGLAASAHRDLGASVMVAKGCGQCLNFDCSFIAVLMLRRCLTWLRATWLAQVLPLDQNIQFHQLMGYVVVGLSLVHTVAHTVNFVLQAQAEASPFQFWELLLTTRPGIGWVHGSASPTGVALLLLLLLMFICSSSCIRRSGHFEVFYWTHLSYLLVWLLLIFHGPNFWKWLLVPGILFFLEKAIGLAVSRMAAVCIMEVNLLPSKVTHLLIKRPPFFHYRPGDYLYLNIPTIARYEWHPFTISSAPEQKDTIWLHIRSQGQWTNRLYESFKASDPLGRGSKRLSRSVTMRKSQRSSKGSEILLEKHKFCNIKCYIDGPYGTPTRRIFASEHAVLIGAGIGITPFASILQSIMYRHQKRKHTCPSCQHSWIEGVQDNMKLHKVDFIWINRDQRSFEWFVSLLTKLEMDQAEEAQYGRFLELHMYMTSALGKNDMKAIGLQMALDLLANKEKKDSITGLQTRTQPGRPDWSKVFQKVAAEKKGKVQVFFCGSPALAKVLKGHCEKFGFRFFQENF

For `C=C(C(=O)CC[C@@H](OC(=O)c1ccccc1-c1ccccc1C(=O)O)c1cccc(OCCO)c1)C(C)C`, the composite z-score in [1] is 0.655; in [6], -0.364; in [7] it was 0.0391; in assay [8] it was 2.85; in assay [9], 1.59; in assay [10] it was 1.95. Besides, in assay [12], the composite z-score was 0.262. In addition, the z-score in assay [2] was 0.954 (inactive); in [3], -0.417 (inactive); in assay [4] it was 2.16 (inactive); in assay [5], 2.88 (inactive); in assay [11], 0.272 (inactive); in assay [13], 4.83 (inactive). Also, the z-score was 0.407 (inactive) in [14]; 0.51 (inactive) in assay [15]; 0.233 (inactive) in [16]; -0.205 in [17]; 3.11 (inactive) in assay [18]; 1.06 (inactive) in assay [19]. In addition, the z-score in assay [20] was -0.442.
As to `COc1ccc(C#Cc2ccc3c(c2)[C@]2(C(=O)N3)[C@H](c3ccccc3OCCO)N3[C@H](c4ccccc4)[C@H](c4ccccc4)OC(=O)[C@H]3[C@@H]2C(=O)NC[C@H](O)c2ccccc2)cc1`, the composite z-score in assay [1] was 0.537; in assay [6], 0.448; in assay [7] it was -0.0259; in assay [8], 0.138; in assay [9], 0.701; in [10] it was 1.72. In assay [12], this compound gave a composite z-score of 0.0147. The z-score in assay [2] is -5.57 (inactive); in assay [3], -0.627 (inactive); in assay [4], 0.0921 (inactive); in [5], -0.54 (inactive); in assay [11] it was 1.21 (inactive); in assay [13], 1.71 (inactive). Moreover, the z-score in [14] is 1.71 (inactive); in assay [15], 0.0857 (inactive); in [16], 1.2 (inactive); in assay [17] it was 0.138; in [18] it was 1.78 (inactive); in assay [19] it was 0.243 (inactive). Also, the z-score in assay [20] turned out to be 1.32.
As for `[N-]=[N+]=Nc1ccccc1C[C@]1(C(N)=O)COC(c2ccc(OCCCO)cc2)=N1`, the composite z-score in [1] is 0.131; in assay [6] it was 0.559; in assay [7] it was 0.285; in assay [8], 0.517; in assay [9], 1.21; in assay [10] it was -0.567. In assay [12], the composite z-score stood at 0.146. The z-score in assay [2] is -3.62 (inactive); in [3] it was -1.16 (inactive); in assay [4], 1.33 (inactive); in assay [5], -1.31 (inactive); in assay [11] it was -0.142 (inactive); in [13], 24.7 (active). Further, the z-score in assay [14] is 9.16 (active); in [15], 1.56 (inactive); in assay [16] it was 0.0294 (inactive); in assay [17], 1.84; in [18], -2.14 (inactive); in [19], -1.48 (inactive). The compound further gave a z-score in [20] of -2.48.
As to `CO[C@H]1O[C@H](CO)[C@@H](OC(=O)Nc2cccc(F)c2)[C@H](OC(=O)Nc2ccc3c(c2)OCO3)[C@@H]1OC(=O)Nc1ccc2c(c1)OCO2`, the composite z-score in [1] came out at 0.22; in [6], 0.438; in [7] it was 0.0471; in assay [8], 1.17; in assay [9] it was 1.21; in assay [10], 0.519. Further, the composite z-score in assay [12] stood at 0.37. Besides, the z-score was -3.26 (inactive) in assay [2]; 0.221 (inactive) in [3]; -0.207 (inactive) in assay [4]; -0.41 (inactive) in assay [5]; -0.727 (inactive) in [11]; 12 (active) in assay [13]. The z-score in assay [14] is 2.05 (inactive); in [15] it was 1.16 (inactive); in [16], 1.18 (inactive); in [17], 0.296; in [18] it was -3.87 (inactive); in assay [19], -1.07 (inactive). Also, in assay [20], the z-score is -1.81.
On to `Cc1ccc(S[C@]2(C(=O)NC(C)C)CC(=O)N(Cc3ccccc3)[C@@H]2c2ccc(CO)cc2)cc1`, for which the composite z-score in assay [1] was -0.394; in assay [6] it was -0.375; in assay [7], -0.143; in assay [8], -1.65; in [9] it was -1.5; in assay [10] it was -0.501. This compound yielded a composite z-score in [12] of 0.082. The z-score in assay [2] is -2.19 (inactive); in assay [3] it was -1.55 (inactive); in assay [4], -0.295 (inactive); in [5], 0.12 (inactive); in [11], 1.33 (inactive); in assay [13], 1.66 (inactive). Besides, the z-score in assay [14] was -0.709 (inactive); in [15], -0.379 (inactive); in [16], -0.581 (inactive); in assay [17], 1.46; in assay [18], -0.101 (inactive); in assay [19] it was 0.0692 (inactive). In assay [20], this compound returned a z-score of -0.771.
As to `COCCCNC(=O)[C@@]1(Cc2ccccc2I)c2ccccc2C(=O)N(Cc2ccccc2OC)[C@H]1c1ccc(CO)cc1`, the composite z-score in [1] is -0.43; in assay [6] it was -0.67; in assay [7], -0.162; in assay [8], 0.884; in assay [9] it was 0.431; in assay [10], -0.845. In [12], this compound came in with a composite z-score of -0.164. For the same compound, the z-score was -3.39 (inactive) in assay [2]; 0.767 (inactive) in [3]; 0.531 (inactive) in assay [4]; -0.797 (inactive) in assay [5]; 0.567 (inactive) in assay [11]; 10.1 (active) in [13]. Besides, the z-score is 1.27 (inactive) in assay [14]; 1.73 (inactive) in assay [15]; 0.576 (inactive) in [16]; -0.0483 in [17]; -1.68 (inactive) in assay [18]; 0.642 (inactive) in assay [19]. Moreover, the z-score in assay [20] is -1.19.
Regarding `COc1c(C)cc(-c2cc3c(c(CCc4ccccc4)n2)[Si](C(C)C)(C(C)C)O[C@H]3c2ccccc2)cc1C`, the composite z-score is -0.169 in [1]; -0.0663 in [6]; -0.128 in [7]; -1.11 in [8]; -0.554 in [9]; -0.11 in assay [10]. Further, the composite z-score in assay [12] is -0.147. Further, the z-score in assay [2] was -2.84 (inactive); in assay [3], -0.0716 (inactive); in assay [4], -0.272 (inactive); in [5], 0.412 (inactive); in assay [11] it was -1.05 (inactive); in [13], 4.98 (inactive). The z-score was 2.59 (inactive) in [14]; 0.576 (inactive) in assay [15]; 1.09 (inactive) in [16]; -0.673 in assay [17]; 0.283 (inactive) in [18]; 1.11 (inactive) in [19]. The compound further gave a z-score in assay [20] of 0.201.
For `COCCCNC(=O)[C@@]1(Cc2ccccc2I)c2ccccc2C(=O)N(Cc2ccccc2C(F)(F)F)[C@H]1c1ccc(CO)cc1`, the composite z-score is -0.347 in [1]; -0.253 in [6]; -0.016 in assay [7]; 0.0167 in assay [8]; -0.0514 in assay [9]; -0.414 in assay [10]. The composite z-score in assay [12] was -0.142. Also, the z-score was -2.13 (inactive) in assay [2]; -0.528 (inactive) in [3]; -0.619 (inactive) in assay [4]; 1.15 (inactive) in assay [5]; -0.506 (inactive) in assay [11]; 3.42 (inactive) in assay [13]. Further, the z-score in assay [14] is 1.31 (inactive); in assay [15], 2.09 (inactive); in assay [16], 0.866 (inactive); in assay [17], -0.55; in [18], 0.227 (inactive); in assay [19] it was -1.01 (inactive). For the same compound, in assay [20], the z-score was -1.42.
